Nrf2 ARE act: activates Nrf2 signaling; AREc32 ARE-luciferase reporter (MCF7-derived line), luminescence, 24 h; Potency, µM (doses to about 46.1 µM), inactives show at the top dose activation, usual class: activators; 410,000 compounds, 0.31% hits; AID 624171; also: % of control where 0% means no effect; nearly all actives have a fitted effect of over 65% in size
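AREc32_Fluc, 1000 cells/well, OPTI-MEM + 5% FBS, o/n 37 deg C 5% CO2; 23 nL cpd by pin tool, 24 hr; Steady-Glo 30 min RT, luminescence.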
Nrf2 inh: inhibitors of Nrf2 signaling | A549 ARE-Fluc reporter, luciferase luminescence, 18-24 h | Potency, µM (highest dose often 46 µM), without a hit: at the highest dose activity change, negative = inhibition, most hits filed as inhibitors | 360,000 compounds, 2.1% hits | AID 504444; also: % is scaled to controls: 0 for no effect and ±100 for the full control effect; nearly all actives have a fitted effect of over 60% in size
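A549 ARE_Fluc cells (5000/well, 5% FBS OPTI-MEM) pre-incubated 2 h, then treated with compounds 18-24 h at 37C/5% CO2 in concentration-response. CellTiter-Fluor viability read first; BugLite luciferase luminescence after 15 min at room temperature gives Nrf2 activity.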
ATXN2 expr inh: inhibitors of ATXN2 expression; AID 1745845; HEK-293 ATXN2-luciferase reporter, luminescence, 24 h; Potency, µM (doses to about 57 µM), without a hit: top-dose activity change, negative = inhibition, hits mostly inhibitors; 360,000 compounds, 0.72% hits; also: % is scaled to controls: 0 for no effect and ±100 for the full control effect; nearly all actives have a fitted effect of over 55% in size
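ATXN2-luciferase reporter cells (luciferase flanked by upstream and downstream ATXN2 gene portions) were treated 24 h at 37 °C with compounds at up to 57 uM. SteadyGlo luminescence gave expression; GF-AFC fluorescence gave viability.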
A549 tox: A549 cytotoxicity, counter-screen for Nrf2 inhibitors | A549 ARE-Fluc cells, CellTiter-Fluor viability, 18-24 h | Potency, µM (highest dose often 46 µM), for inactives: at the top dose activity change, negative = cytotoxicity, usual class: inhibitors | 390,000 compounds, 0.16% hits | AID 504648; also: % is scaled to controls: 0 for no effect and ±100 for the full control effect
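Cytotoxicity counterscreen: CellTiter-Fluor fluorescence was measured in A549 ARE_Fluc cells after 18-24 h of compound exposure in a concentration series. The subsequent BugLite luminescent read reports ARE-luciferase activity.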
S2 tox: cell viability loss in ATXN counter-screen; Potency, µM (titrated, usually from 56.7 µM), usual class: cytotoxic; S2 cells (HEK-293 line with an ATXN2-luciferase reporter) viability, CellTiter-Fluor protease fluorescence, 24 h; AID 651635; 400,000 compounds, 0.49% hits; also: nearly all actives have a fitted effect of over 40% in size
The depositor's hits bear a star; i = inactive; u = inconclusive; x = not tested or not shown; [ ] = dose if it differs, or a comment. Compounds with a hit are over-represented: about 2.9% of the library has one in this group of screens. Calls follow the shape of the dose curve; as a rule, active = well fitted curve in the direction sought with a large enough effect; inconclusive = small, poorly fitted or top-dose-only effect, or another doubt; inactive = no such curve, though single readings can be large; an effect the other way counts as inactive or inconclusive. Potency is read from the fitted curve at half-maximal effect.

SMILES	Nrf2 ARE act	Nrf2 inh	ATXN2 expr inh	A549 tox	S2 tox
S=c1c2c(nc3nc[nH]n13)CCC2	15%	14%	x	2%	6.3µM*
NC(=O)c1c(NC(=O)c2ccc([N+](=O)[O-])o2)sc2c1CCCC2	4µM*	-2%	-15%	2%	i
Oc1ccc(N2CCN(c3ncnc4sc5c(c34)CCC5)CC2)cc1	0%	15µM*	-19%	-11%	i
O=C(O)COc1ccc(-c2nccc(-c3ccccn3)n2)cc1	-1%	2.1µM*	u	-1%	i
Cc1[nH]nc2nc(SCC(=O)NC3CCCCC3)n(-c3ccc(Br)cc3)c(=N)c12	0%	18µM*	13µM*	u	20µM*
Cc1cc(C)c(O)c(-c2cc(C(=O)Nc3ccc(S(=O)(=O)N4CCOCC4)cc3)[nH]n2)c1	-2%	u	18µM*	u	u
C[C@@H](O)[C@H](N)C(=O)O	x	x	4%[25.6 µM]	x	i
Cc1cccc(N2CCN(S(=O)(=O)c3ccc4c(c3)C(C(C)C)C(=O)N4)CC2)c1C (stereo unspecified)	0%	13µM*	u	-2%	i
COc1cc2sc3ccc(C#Cc4ccccn4)cc3c(=O)c2cc1OC	5%	2%	-3%	3%	u
Cc1ccc(/C=N/N2C(=S)SC(C)(C)C2N(O)C(=O)Nc2ccc([N+](=O)[O-])cc2)cc1 (stereo unspecified)	1%	u	-18%	u	i
COc1ccc(-c2nnn(CC(=O)N(CCN3CCOCC3)C(C(=O)NC3CCCC3)c3ccco3)n2)cc1 (stereo unspecified)	-1%	-23%	x	1%	i
CN(C)S(=O)(=O)c1cccc(C(=O)Nc2ccc(C(=O)Nc3cccc(S(N)(=O)=O)c3)cc2)c1	2%	-6%	-3%	3%	i
CCOC(=O)N1CCN(c2ccc(S(=O)(=O)N3CCC(C)CC3)cc2[N+](=O)[O-])CC1	0%	18µM*	x	-2%	u
Cc1nnc(SCc2nnc(-c3cccs3)o2)n1Cc1ccccc1	0%	6%	-2%	2%	i
C=CCC[C@@H](Cc1ccc(F)cc1)C(=O)OC[C@H](Cc1c[nH]c2ccccc12)NC(=O)[C@@H](CC=C)CC(=O)NCCO	0%	9%	u	0%	x
COc1ccccc1C(=O)Nc1ccc(S(=O)(=O)N2CCC(C)CC2)cc1	0%	23µM*	-4%	-17%	i
COc1ccc(NC(=S)Nc2nc(CC(=O)Nc3ccccc3OC)cs2)cc1	2%	u	-7%	u	i
Cc1nn2c(N3CCN(C)CC3)c3c(nc2c1-c1ccccc1)CCCC3	4%	-20%	u	9%	20µM*
CCOC(=O)C1=C(CN2CCN(c3ccccc3F)CC2)NC(=O)NC1c1ccc(OC)cc1 (stereo unspecified)	0%	18µM*	x	-21%	x
CCN1CCN(C(=O)c2cc3c(s2)-c2ccccc2S(=O)(=O)C3)CC1	0%	10%	-5%	1%	i
O=C(C=C=Nc1ccccc1)C(=O)N=C=Cc1ccccc1	u	u	u	u	28µM*
Cc1ccc(CCNC(=O)C2COc3ccccc3C2)cc1 (stereo unspecified)	5%	x	11%	9%	i
Cc1ccc(O)c(NC(=O)c2ccco2)c1	u	u	20%	8%	i
O=C(Oc1coc(CSc2nnc(NC(=O)c3cccs3)s2)cc1=O)c1ccccc1	0%	14%	7%	-2%	i
CCS(=O)(=O)c1c(Nc2ccc(F)c(Cl)c2)sc(C(=O)c2ccccc2)c1N	10%	21µM*	x	u	x
CCOC(=O)C1=C(CN2CCN(c3ccccc3F)CC2)NC(=O)NC1c1ccc(Cl)cc1 (stereo unspecified)	-1%	21µM*	8%	-22%	i
CC1Cc2nc(SCC(=O)Nc3ccc4c(c3)OCO4)n(Cc3ccccc3)c(=O)c2S1 (stereo unspecified)	3%	u	106%	-2%	i
C[C@H](CO)N1C[C@H](C)[C@@H](CN(C)Cc2ccc(C(=O)Nc3ccccc3N)cc2)Oc2c(NC(=O)C3CCCCC3)cccc2C1=O	18%	-2%	u	-10%	20µM*
CCC(CC)C(=O)Nc1nnc(S(=O)(=O)N(C)c2cc(C)cc(C)c2)s1	2%	21µM*	x	-6%	x
